Measurements as given in article PMC4336329 (PLoS ONE, 2015).
The campaign covered roughly 310,000 compounds. About 14,000 (4.5%) showed an effect of 50% or more. The effect is printed as a negative number. This excerpt belongs to a sample that is enriched for strong results.

Biological target: human ether-à-go-go-related gene (hERG) potassium channel (human, UniProt Q12809)
Assay: primary screen, population patch clamp on CHO cells stably expressing hERG; higher = less effect of the substance
Experimental: Briefly, Chinese hamster ovary (CHO) cells stably expressing the hERG channel were dislodged from tissue culture flasks and dispensed into PPC plates. […] During the recording, background leak currents were estimated by a 100 ms step to -80 mV from an initial holding potential of -70 mV and subtracted from the subsequent current measurement. The campaign was conducted in two phases using slight differences in recording protocol. In the first phase, the initial voltage pulse used a 100 ms step to -30 mV from a holding potential of -70 mV, a 2 s conditioning step to +25 mV, and a 2 s test step to -30 mV. During the second phase of the screen, the potential during the conditioning step was raised to +45 mV. In both phases of the campaign, a secondary voltage pulse was applied using the same parameters as the second phase initial pulse. The initial and secondary pulses were applied in the absence of compound, and upon application of 1 μM and 10 μM test concentrations. […]
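Note: peak tail current of the secondary pulse compared with the same well before compound.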

human ether-à-go-go-related gene (hERG) potassium channel, sequence (Q12809 whole entry, looked up): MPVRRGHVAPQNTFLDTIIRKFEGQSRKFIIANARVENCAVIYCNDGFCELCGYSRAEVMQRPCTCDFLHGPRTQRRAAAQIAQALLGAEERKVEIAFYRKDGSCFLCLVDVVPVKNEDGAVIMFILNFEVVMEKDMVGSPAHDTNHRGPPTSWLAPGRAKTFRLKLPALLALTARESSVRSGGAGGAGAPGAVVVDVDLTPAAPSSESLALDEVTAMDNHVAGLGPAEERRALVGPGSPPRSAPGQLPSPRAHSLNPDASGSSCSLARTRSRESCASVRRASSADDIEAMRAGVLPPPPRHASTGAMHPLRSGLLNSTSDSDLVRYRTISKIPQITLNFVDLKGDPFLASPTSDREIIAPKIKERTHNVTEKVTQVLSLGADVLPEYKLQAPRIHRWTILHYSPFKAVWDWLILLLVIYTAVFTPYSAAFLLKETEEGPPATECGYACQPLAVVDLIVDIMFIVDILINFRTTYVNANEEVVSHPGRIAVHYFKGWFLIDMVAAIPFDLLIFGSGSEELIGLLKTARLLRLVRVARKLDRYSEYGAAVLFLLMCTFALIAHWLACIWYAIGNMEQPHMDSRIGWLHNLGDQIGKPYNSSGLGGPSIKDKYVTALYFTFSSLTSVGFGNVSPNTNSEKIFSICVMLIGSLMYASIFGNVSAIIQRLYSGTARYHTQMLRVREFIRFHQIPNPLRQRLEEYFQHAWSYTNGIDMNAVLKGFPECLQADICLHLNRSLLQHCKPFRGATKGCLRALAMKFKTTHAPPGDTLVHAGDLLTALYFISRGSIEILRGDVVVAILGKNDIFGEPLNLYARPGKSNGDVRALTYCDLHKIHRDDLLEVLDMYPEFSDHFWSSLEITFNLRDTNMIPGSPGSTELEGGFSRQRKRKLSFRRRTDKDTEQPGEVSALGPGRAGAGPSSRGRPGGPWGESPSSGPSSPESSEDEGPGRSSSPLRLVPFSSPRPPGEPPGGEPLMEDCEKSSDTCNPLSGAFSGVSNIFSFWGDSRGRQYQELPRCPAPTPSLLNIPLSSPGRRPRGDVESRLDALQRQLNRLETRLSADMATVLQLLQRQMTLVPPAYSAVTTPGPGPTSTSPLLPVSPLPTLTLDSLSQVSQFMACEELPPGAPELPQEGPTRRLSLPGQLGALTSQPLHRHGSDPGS

Structure (SMILES)	hERG current change (%, negative = inhibition) at 10uM [%]
COc1cc(OC)cc(C(=O)N2CCCC(c3nc(-c4ccc(C)o4)no3)C2)c1 (stereo not drawn)	-9.35
COc1ccc(-c2cc(C(=O)N(C)CCc3ccc(OC)c(OC)c3)c3ccccc3n2)cc1	-29.4
CCCC1CCC(=C(C#N)C(N)=O)CC1 (stereo not drawn)	-32.8
CCCNCc1cc(Br)ccc1OCC(=O)NCCc1ccccc1	-63.5
CC1CC(C)CN(CC(O)COC2CC(C)CC(C)(C)C2)C1.Cl (stereo not drawn)	-32.3
Cc1ccccc1NC(=O)NCc1ccc2c(c1)OCO2	11.6
CCOC(=O)C1CCN(C(=O)C(=O)Nc2ccc3nc4n(c(=O)c3c2)CCCCC4)CC1	1.99
OCCN(CCO)c1ncnc2c1sc1nc(N3CCOCC3)c3c(c12)CCCC3	-13.3
COc1cc(/C=N/n2cnnc2)ccc1OS(=O)(=O)c1ccccc1[N+](=O)[O-]	-51
Cc1ccc(NC(=O)c2cn(CCC#N)nc2-c2ccc3c(c2)OCCO3)c([N+](=O)[O-])c1	-33.9
CCCN(CCC)c1nc(-c2ccccn2)nc2ccccc12	-74.4
O=C(CN1CCN(S(=O)(=O)N2CCCCC2)CC1)Nc1cc(Cl)cc(Cl)c1	-32.5
CCOC(=O)C1CCN(CC(C)(C)NS(=O)(=O)c2ccc(Cl)cc2)CC1	-1.75
Cc1ccc(CNC(=O)c2cc(-c3ccccc3)nn2CC2CC(c3cccnc3)=NO2)cc1 (stereo not drawn)	-69.7
CCOC(=O)C1=C(C)NC(=O)NC1c1ccc(N(CC)CC)cc1 (stereo not drawn)	-6.39
CCN(c1ccccc1)S(=O)(=O)c1ccc(Oc2ccc(-n3ccnc3)cc2)nc1	-77.4
CC(=O)c1ccc(N2CCN(C(=O)c3cc(-c4ccncc4)nc4ccc(Br)cc34)CC2)cc1	-42
COc1ccc(S(=O)(=O)N2CCN(C3CCCC(C)C3)CC2)cc1.O=C(O)C(=O)O (stereo not drawn)	-16.7
CC(=O)Nc1ccc(NC(=O)COC(=O)c2cc([N+](=O)[O-])ccc2N2CCOCC2)cc1	0.326

Structure (SMILES)	hERG current change (%, negative = inhibition) at 10uM [%]
CCN(c1ccccc1)S(=O)(=O)c1ccc(C(=O)N(CCN(C)C)c2nc3c(F)cc(F)cc3s2)cc1.Cl	-54.7
COc1ccc(CC(=O)Nc2ccc(F)c(Cl)c2)cc1S(=O)(=O)N1CCOCC1	-46.1
COc1ccc(CN(CCO)CCO)cc1[N+](=O)[O-].Cl	3.54
N#Cc1nc(-c2ccccc2F)oc1N1CCN(C(=O)c2ccco2)CC1	-18.2
O=C(NCc1ccccc1F)C(=O)NCC1OCCCN1S(=O)(=O)c1cccs1 (stereo not drawn)	9.19
CO[C@@]1(NC(=O)CSCC#N)C(=O)N2C(C(=O)[O-])=C(CSc3nnnn3C)CS[C@@H]21.[Na+]	4.09
Oc1ccccc1-c1nc(NC2CCCC2)c2ccccc2n1	17.8
CCc1[nH]nc2c1C(C(C)C)C(C#N)=C(N)O2 (stereo not drawn)	10.8
COc1ccc(S(=O)(=O)n2nc(OC(=O)c3cccs3)cc2N)cc1	-3.07
O=C(NC(=S)N1CCN(c2ccc(Cl)cc2[N+](=O)[O-])CC1)c1ccco1	-68.4
Cl.Clc1ccc(OCCOCCN2CCc3ccccc3C2)c(Cl)c1	-69.8
CCOc1ccc(/C=N/NC(=O)c2ccc(Cn3cc(Br)cn3)o2)cc1	-56.4
O=C(CNC(=O)c1ccc(Br)o1)NNC(=O)c1ccccc1O	-2.55
O=C(c1cccc(OC2CCN(C3CCCC3)CC2)c1)N1CCCCCCC1	-36
COC(=O)[C@@H]1Cc2c([nH]c3ccccc23)C(C)N1C(=O)c1ccccc1 (stereo partly drawn)	3.27
O=C(N/N=C/c1ccc([N+](=O)[O-])cc1)c1c[nH]c2ccccc12	19.1
COCCn1c(-c2cccs2)csc1=Nc1cccnc1	-15.3
COc1ccc(-c2ccnc3c(C#N)cnn23)cc1	6.06
CCCCn1c(SCC(=O)NCCOC)nc2ccc(N3CCOCC3)cc2c1=O	-2.94

Structure (SMILES)	hERG current change (%, negative = inhibition) at 10uM [%]
COCCNC(=O)c1cc2ncc(Br)cn2n1	5.41
Oc1ccc(Nc2nc(-c3ccc(O)cc3)cs2)cc1	18.9
Cc1ccccc1NC(=O)C1CCCN(C(=O)NCc2ccccc2)C1 (stereo not drawn)	1.82
CCNc1nc(NCC)nc(N/N=C(\C)c2ccc(OC)cc2)n1	-14.1
COc1ccccc1/C=C\C=N\NC(=O)CCn1nnc2ccccc21	-3.44
Cc1cc(C)cc(NC(=O)NC2CCCCCCC2)c1	-5.07
Cc1cccc(C(=O)Nc2cccc(C(=O)Nc3cc(C)ccn3)c2)c1	7.29
Cc1cc(C(=O)NNc2c(Cl)cccc2Cl)no1	3.46
Cc1c(Nc2nc3ccccc3nc2NS(=O)(=O)c2cccc(Cl)c2)c(=O)n(-c2ccccc2)n1C	-2.18
COC(=O)c1c(NC(=O)C(C)(C)C)sc2c1CCN(Cc1ccccc1)C2.Cl	-34.7
Cc1ccccc1CN1CCC(CNC(=O)C2CCCN(c3ncnc4c3nc3n4CCCCC3)C2)CC1 (stereo not drawn)	-7.3
N#CCCNC(=O)Cn1c(COc2ccc(Cl)cc2)nc2ccccc21	-24.5
O=C(NC(NC1CCS(=O)(=O)C1)C(Cl)(Cl)Cl)c1cccc(Cl)c1 (stereo not drawn)	-7.37
O=C(N/N=C/c1cc(Br)cc(Br)c1O)c1ccncc1	15.6
COc1ccc(OC)c(-c2nc(C(=O)NC3CCN(Cc4ccccc4)CC3)cc3c2[nH]c2ccccc23)c1	-43.5
O=C(O)c1ccccc1-c1cc2ccccc2[nH]1	19.7
Cl.NC(=NCc1ccccc1)c1cccc([N+](=O)[O-])c1	-20
O=C1CC[C@H](O)CCN1[C@H](CSc1ccc(Br)cc1)Cc1ccccc1	-24.3
Cc1ccc(C(=O)NCc2ccccn2)o1	4.94
